Compound activity from PubChem BioAssay.
Shown are actives, neighbours in structure and some others; about 5.9% of the full set was active somewhere.
TrxR1 inh = rat TrxR1 inhibition. Potency, µM (top dose mostly 114 µM), most hits filed as inhibitors. recombinant rTrxR1, NADPH fluorescence consumption, selenite substrate. 390,000 tested, 1% active. O89049; also: nearly all actives have a fitted effect of over 65% in size
Target sequence (O89049 whole entry, looked up): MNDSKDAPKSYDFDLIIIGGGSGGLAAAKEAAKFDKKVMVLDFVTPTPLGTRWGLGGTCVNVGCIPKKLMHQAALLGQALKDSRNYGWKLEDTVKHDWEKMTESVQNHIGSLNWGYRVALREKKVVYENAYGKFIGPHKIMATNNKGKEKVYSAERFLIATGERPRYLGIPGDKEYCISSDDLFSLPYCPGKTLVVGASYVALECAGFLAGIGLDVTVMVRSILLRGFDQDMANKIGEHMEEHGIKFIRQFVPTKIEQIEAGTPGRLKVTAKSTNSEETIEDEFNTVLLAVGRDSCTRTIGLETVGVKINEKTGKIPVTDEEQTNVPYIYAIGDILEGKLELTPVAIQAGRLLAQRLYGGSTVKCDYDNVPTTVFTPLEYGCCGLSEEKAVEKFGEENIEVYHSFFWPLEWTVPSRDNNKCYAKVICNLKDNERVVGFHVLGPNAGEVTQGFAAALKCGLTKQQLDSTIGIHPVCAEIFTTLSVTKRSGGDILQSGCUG
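Rat TrxR1 (90 nM in the dispensed reagent) was pre-reduced with 400 uM NADPH for 5 min at room temperature, then incubated with compound for 15 min. After 400 uM selenite was added, NADPH fluorescence (Ex 340/Em 450 nm) was followed for 8 min.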
RORg inh = blocks mouse ROR gamma transcriptional activity. Drosophila S2 Gal4-RORgamma UAS-luciferase reporter, 20 h. Potency, µM (top dose mostly 53.6 µM), actives largely listed as inhibitors. 310,000 tested, 5.4% active; also: nearly all actives have a fitted effect of over 60% in size
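ROR gamma transcriptional activity was tracked as Gal4-UAS luciferase output in stably transfected Drosophila Schneider cells, with compound added 1 hr before 700 uM copper sulfate induction and a 20 hr ambient-temperature incubation.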
VP16 counter = inhibits Gal4-VP16 luciferase reporter, ROR gamma counter-screen; 310,000 tested, 3.5% active; AID 2546; Potency, µM (doses to about 53.6 µM), most hits filed as inhibitors; Drosophila S2 Gal4-VP16 UAS-luciferase, luminescence, 20 h;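 also: Gal4-VP16 expression switched on by copper sulfate through the metallothionein promoter; nearly all actives have a fitted effect of over 50% in size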
Coupling enz = inhibits coupling enzyme system, counter-screen for aldolase hits; coupling enzyme system counterscreen, AmpLite Red fluorescence; activity change, negative = inhibition, % at 58.2 µM, hits read low; 290,000 tested, 0.67% active; in the data active = activity change below about -30%
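Activity here indicates interference with the coupling reaction, not aldolase inhibition. Compounds at 57.5 uM final met coupling enzymes for 10 min at RT; substrate and AmpLite Red detection followed, with a 525/598 nm fluorescence read after 20 min.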
GALK inhibitor = inhibitors of human galactokinase. P51570. Potency, µM (series often up to 57.5 µM), actives largely listed as inhibitors. Purified GALK, Kinase-Glo residual ATP luminescence. 270,000 tested, 0.007% active
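Luminescence from leftover ATP (Ultra-Glo luciferase/luciferin) served as read-out after a 1 h room-temperature reaction of 5 nM GALK with 35 uM ATP and 100 uM galactose.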
TrxR1 substrate = substrates of rat thioredoxin reductase 1; 390,000 tested, 0.01% active; Potency, µM (highest dose often 114 µM); purified TrxR1 substrate turnover, NADPH consumption readout; also: nearly all actives have a fitted effect of over 50% in size
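Rat TrxR1, dispensed at 90 nM, was prereduced with 400 uM NADPH (final) for 5 min at ~22 deg C, then incubated with compound 15 min before 400 uM selenite. A first-read NADPH fluorescence drop versus no-compound background flagged substrates.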
A number is an active result; [ ] = remark or other dose. Unless noted, calls follow the shape of the dose curve; as a rule, active = well fitted curve in the direction sought with a large enough effect; inconclusive = small, poorly fitted or top-dose-only effect, or another doubt; inactive = no such curve, though single readings can be large; an effect the other way counts as inactive or inconclusive.

How did O=C(O)c1ccc(CNC(=S)Nc2ccccc2)cc1 do in these assays?
TrxR1 inh: inactive; RORg inh: inactive; VP16 counter: inactive; Coupling enz: inactive; GALK inhibitor: inactive; TrxR1 substrate: inactive

Results for Cc1c(Cl)cccc1NC(=S)NCc1cccn1C ?
TrxR1 inh: inactive; RORg inh: 4.47µM; VP16 counter: 17.8µM; Coupling enz: inactive; GALK inhibitor: inactive; TrxR1 substrate: inactive

What do the screens show for `CCCc1cc(=O)[nH]c(SCC(=O)N(CC(C)C)C2CCS(=O)(=O)C2)n1` (stereo not drawn)?
TrxR1 inh: inactive; RORg inh: inactive; VP16 counter: inactive; Coupling enz: inactive; GALK inhibitor: inactive; TrxR1 substrate: inactive

How did CCCCNC(=O)Nc1nnc(-c2ccccc2)o1 do in these assays?
TrxR1 inh: inactive; RORg inh: 3.98µM; VP16 counter: 5.62µM; Coupling enz: inactive; GALK inhibitor: inactive; TrxR1 substrate: inactive

What do the screens show for `Cc1cc(C)cc(NC(=S)N2CCN(S(=O)(=O)c3ccccc3)CC2)c1`?
TrxR1 inh: inactive; RORg inh: 11.2µM; VP16 counter: inconclusive; GALK inhibitor: inactive; TrxR1 substrate: inactive

What do the screens show for `Cc1nc2ccc([N+](=O)[O-])cc2nc1C`?
TrxR1 inh: inactive; RORg inh: inactive; VP16 counter: inactive; Coupling enz: inactive; GALK inhibitor: inactive; TrxR1 substrate: inactive

How did CCOC(=O)NC1(NCc2ccccc2)Oc2ccccc2O1 do in these assays?
TrxR1 inh: 32µM; RORg inh: inconclusive; VP16 counter: inactive; Coupling enz: inactive; GALK inhibitor: inactive; TrxR1 substrate: inactive

Results for O=C(NCc1ccccc1Cl)C1=CC=CN2CCS(=O)(=O)N=C12 ?
TrxR1 inh: inactive; TrxR1 substrate: inactive

What do the screens show for `CC(c1ccccc1)C1CC(=O)N(Cc2ccco2)C1=O` (stereo not drawn)?
TrxR1 inh: 40µM; RORg inh: inactive; VP16 counter: inactive; Coupling enz: inactive; GALK inhibitor: inactive; TrxR1 substrate: inactive

What do the screens show for `CCOC(=O)c1c(NC(=O)CSc2nc3ccccc3o2)sc(C(C)=O)c1C`?
TrxR1 inh: inactive; RORg inh: 13µM; VP16 counter: inconclusive; Coupling enz: inactive; GALK inhibitor: inactive; TrxR1 substrate: inactive

Results for O=C(NCc1ccccc1Cl)C(=O)NCC(c1cccs1)S(=O)(=O)c1ccccc1 (stereo not drawn) ?
TrxR1 inh: inactive; TrxR1 substrate: inactive

Results for O=c1c2ccccc2[nH]c(=S)n1CCN1CCCCC1 ?
TrxR1 inh: inactive; RORg inh: inactive; VP16 counter: inactive; Coupling enz: inactive; GALK inhibitor: inactive; TrxR1 substrate: inactive

Results for S=C(NC1CCCCC1)N1CCC([C@H]2C=NC=N2)CC1 ?
RORg inh: inactive; VP16 counter: inactive; Coupling enz: inactive

What do the screens show for `Cc1ccc2nc(NC(=O)CN(C)S(=O)(=O)c3cccc4nsnc34)sc2c1`?
TrxR1 inh: inactive; RORg inh: inactive; VP16 counter: inactive; Coupling enz: inactive; GALK inhibitor: inactive; TrxR1 substrate: inactive

What do the screens show for `CCCC(=O)n1nc(-c2ccccc2)nc1SC`?
TrxR1 inh: inactive; RORg inh: inactive; VP16 counter: inactive; Coupling enz: inactive; GALK inhibitor: inactive; TrxR1 substrate: inactive

How did CCOc1cc(N2CCOCC2)c(OCC)cc1NC(=O)COc1ncnc2ccc(Br)cc12 do in these assays?
TrxR1 inh: inactive; RORg inh: inactive; VP16 counter: inactive; Coupling enz: inactive; GALK inhibitor: inactive; TrxR1 substrate: inactive

How did S=C1NC(c2cccs2)=CC(c2ccc(Br)cc2)N1 (stereo not drawn) do in these assays?
TrxR1 inh: inactive; RORg inh: 3.5µM; VP16 counter: 4µM; Coupling enz: inactive; GALK inhibitor: inactive; TrxR1 substrate: inactive

Results for CCS(=O)(=O)c1ncc(Cl)c(C(=O)Nc2ccc(S(=O)(=O)N(C)c3ccccc3)cc2)n1 ?
TrxR1 inh: 2.82µM; RORg inh: 2.82µM; VP16 counter: 2.82µM; Coupling enz: inactive; GALK inhibitor: inactive; TrxR1 substrate: inactive

What do the screens show for `COc1cc2c(cc1NC(=O)CN(C)Cc1nc3ccccc3c(=O)[nH]1)oc1ccccc12`?
TrxR1 inh: inactive; RORg inh: 4.5µM; VP16 counter: 11µM; Coupling enz: inactive; GALK inhibitor: inactive; TrxR1 substrate: inactive

Results for Cc1cc(C)cc(NC(=S)NCc2ccc3[nH]c4c(c3c2)CCCC4)c1 ?
TrxR1 inh: inactive; RORg inh: 2.51µM; VP16 counter: 7.08µM; Coupling enz: inactive; TrxR1 substrate: inactive

What do the screens show for `COc1cc(C(=O)N(Cc2cccnc2)Cc2cc3cc4c(cc3[nH]c2=O)OCCO4)cc(OC)c1OC`?
TrxR1 inh: inactive; RORg inh: inactive; VP16 counter: inactive; Coupling enz: -50; GALK inhibitor: inactive; TrxR1 substrate: inactive

Results for Cc1ccc(NC(=O)c2ccc(Cl)c(N3C(=O)C=CC3=O)c2)cc1 ?
TrxR1 inh: inconclusive; RORg inh: 7.9µM; VP16 counter: 3.2µM; Coupling enz: inactive; GALK inhibitor: inactive; TrxR1 substrate: inactive

Results for CN1CCC(=NNC(=O)CN(c2cccc(Br)c2)S(C)(=O)=O)CC1 ?
TrxR1 inh: inactive; RORg inh: inactive; VP16 counter: inactive; Coupling enz: inactive; GALK inhibitor: inactive; TrxR1 substrate: inactive

What do the screens show for `Cc1sc2nc(-c3ccncc3)[nH]c(=O)c2c1-c1ccccc1`?
RORg inh: inactive; VP16 counter: inactive; Coupling enz: inactive; GALK inhibitor: inactive

Results for CC(=O)N(Cc1ccc(F)cc1)C1=C(NCCc2ccccc2)C(=O)c2ccccc2C1=O ?
TrxR1 inh: inactive; RORg inh: inactive; VP16 counter: inconclusive; Coupling enz: -47; GALK inhibitor: inactive; TrxR1 substrate: inactive

Results for Cc1ccc(CNS(=O)(=O)c2ccc3c(c2)OCCO3)cc1 ?
TrxR1 inh: inactive; RORg inh: inactive; VP16 counter: inactive; Coupling enz: inactive; GALK inhibitor: inactive; TrxR1 substrate: inactive

How did S=c1[nH]nc(CSc2nc3ccccc3s2)o1 do in these assays?
TrxR1 inh: inactive; RORg inh: 14µM; VP16 counter: inconclusive; Coupling enz: inactive; GALK inhibitor: inactive; TrxR1 substrate: inactive

How did Cc1ccc2nc3c(nc2c1C)C(O)=C3O do in these assays?
TrxR1 inh: 8.91µM; RORg inh: inactive; VP16 counter: inactive; Coupling enz: inactive; GALK inhibitor: inactive; TrxR1 substrate: inactive

Results for COCc1nnc(NC(=O)c2ccc(S(=O)(=O)N3CCCc4ccccc43)cc2)o1 ?
TrxR1 inh: inactive; RORg inh: 0.63µM; VP16 counter: 3.5µM; Coupling enz: inactive; GALK inhibitor: inactive; TrxR1 substrate: inactive
